Measured values published in PubChem BioAssay AID1159580 (chemical genetic matrix, 2015).
The campaign covered roughly 5,500 compounds. About 2,000 (36%) were called active. Inconclusive results (about 18%) are left out. No stated cut-off is given here; in the data, active means normalized growth mostly below about 0.91 (no sharp cut-off); inconclusive means no clear call, values can overlap the other calls; inactive means mostly above about 0.92. This is one part of the list.

Assay: chemical genetic growth profiling, strain panel (AID 1159580);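 further: tested at 20 µM; growth read once vehicle control cultures reached saturation at 30 °C; 1 = growth at the plate median or of vehicle wells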
Conditions: growth OD

Measured: normalized growth

CCCC1O[C@@H]2CC3C4CCC5=CC(=O)C=CC5(C)C4[C@@H](O)CC3(C)[C@]2(C(=O)CO)O1 (some centres not stated)
inactive: S. cerevisiae deletion strains, locus YJR075W, strain HOC1, stronger effect = lower value 1 | S. cerevisiae deletion strains, locus YKL009W, strain mrt4, stronger effect = lower value 1.03 | S. cerevisiae deletion strains, locus YKL068W, stronger effect = lower value 1 | S. cerevisiae deletion strains, locus YKL085W, strain MDH1 (second series), stronger effect = lower value 0.994 | S. cerevisiae deletion strains, locus YKL085W, strain MDH1, stronger effect = lower value 0.994 | S. cerevisiae deletion strains, locus YKL160W, strain elf1, stronger effect = lower value 1.01 | S. cerevisiae deletion strains, locus YKL190W, strain CNB1, stronger effect = lower value 0.995 | S. cerevisiae deletion strains, locus YKR001C, strain vps1, stronger effect = lower value 0.997 | S. cerevisiae deletion strains, locus YKR026C, strain gcn3, stronger effect = lower value 1.01 | S. cerevisiae deletion strains, locus YKR091W, strain srl3, stronger effect = lower value 1 | S. cerevisiae deletion strains, locus YLL001W, strain dnm1, stronger effect = lower value 1.02 | S. cerevisiae deletion strains, locus YLL026W, stronger effect = lower value 1.01 | S. cerevisiae deletion strains, locus YLL041C, strain sdh2, stronger effect = lower value 1.01 | S. cerevisiae deletion strains, locus YLR027C, strain aat2, stronger effect = lower value 1 | S. cerevisiae deletion strains, locus YLR039C, strain RIC1, stronger effect = lower value 1.02 | S. cerevisiae deletion strains, locus YLR058C, strain SHM2, stronger effect = lower value 1 | S. cerevisiae deletion strains, locus YLR102C, strain apc9, stronger effect = lower value 1.02 | S. cerevisiae deletion strains, locus YLR113W, strain HOG1, stronger effect = lower value 0.931 | S. cerevisiae deletion strains, locus YLR221C, strain rsa3, stronger effect = lower value 0.986 | S. cerevisiae deletion strains, locus YLR258W, strain gsy2, stronger effect = lower value 1.02 | S. cerevisiae deletion strains, locus YLR262C, strain YPT6 (second series), stronger effect = lower value 1 | S. cerevisiae deletion strains, locus YLR262C, strain YPT6, stronger effect = lower value 1 | S. cerevisiae deletion strains, locus YLR268W, strain sec22, stronger effect = lower value 1 | S. cerevisiae deletion strains, locus YLR320W, strain mms22, stronger effect = lower value 1.01 | S. cerevisiae deletion strains, locus YLR330W, strain CHS5, stronger effect = lower value 1 | S. cerevisiae deletion strains, locus YLR342W, strain FKS1 (second series), stronger effect = lower value 1.02 | S. cerevisiae deletion strains, locus YLR342W, strain FKS1, stronger effect = lower value 1.01 | S. cerevisiae deletion strains, locus YLR357W, strain rsc2, stronger effect = lower value 1.03 | S. cerevisiae deletion strains, locus YLR370C, strain arc18, stronger effect = lower value 1.01 | S. cerevisiae deletion strains, locus YLR371W, strain rom2, stronger effect = lower value 1.02 | S. cerevisiae deletion strains, locus YLR384C, strain iki3, stronger effect = lower value 1.01 | S. cerevisiae deletion strains, locus YLR418C, strain cdc73, stronger effect = lower value 0.978 | S. cerevisiae deletion strains, locus YML016C, strain PPZ1, stronger effect = lower value 1.01 | S. cerevisiae deletion strains, locus YML032C, strain rad52, stronger effect = lower value 1.04 | S. cerevisiae deletion strains, locus YML120C, strain ndi1, stronger effect = lower value 1 | S. cerevisiae deletion strains, locus YML124C, strain tub3, stronger effect = lower value 1.01 | S. cerevisiae deletion strains, locus YMR058W, strain fet3, stronger effect = lower value 1 | S. cerevisiae deletion strains, locus YMR078C, strain ctf18, stronger effect = lower value 1.02 | S. cerevisiae deletion strains, locus YMR125W, strain sto1, stronger effect = lower value 1 | S. cerevisiae deletion strains, locus YMR129W, stronger effect = lower value 1.01 | S. cerevisiae deletion strains, locus YMR205C, strain PFK2, stronger effect = lower value 1 | S. cerevisiae deletion strains, locus YMR223W, strain ubp8, stronger effect = lower value 1.03 | S. cerevisiae deletion strains, locus YMR231W, strain pep5, stronger effect = lower value 1.01 | S. cerevisiae deletion strains, locus YMR263W, strain SAP30, stronger effect = lower value 0.999 | S. cerevisiae deletion strains, locus YMR307W, strain GAS1, stronger effect = lower value 1.06 | S. cerevisiae deletion strains, locus YNL067W, strain RPL9B, stronger effect = lower value 0.99 | S. cerevisiae deletion strains, locus YNL071W, strain lat1, stronger effect = lower value 1 | S. cerevisiae deletion strains, locus YNL128W, strain TEP1, stronger effect = lower value 1 | S. cerevisiae deletion strains, locus YNL153C, strain GIM3, stronger effect = lower value 0.992 | S. cerevisiae deletion strains, locus YNL183C, strain NPR1, stronger effect = lower value 0.962 | S. cerevisiae deletion strains, locus YNL209W, strain ssb2, stronger effect = lower value 1.02 | S. cerevisiae deletion strains, locus YNL233W, strain BNI4, stronger effect = lower value 1.01 | S. cerevisiae deletion strains, locus YNL248C, strain rpa49, stronger effect = lower value 1.04 | S. cerevisiae deletion strains, locus YNL250W, strain rad50, stronger effect = lower value 1.02 | S. cerevisiae deletion strains, locus YNL271C, strain bni1, stronger effect = lower value 1.02 | S. cerevisiae deletion strains, locus YNL298W, strain CLA4, stronger effect = lower value 1.02 | S. cerevisiae deletion strains, locus YNL307C, strain MCK1, stronger effect = lower value 1.03 | S. cerevisiae deletion strains, locus YNL322C, strain KRE1 (second series), stronger effect = lower value 1.01 | S. cerevisiae deletion strains, locus YNL322C, strain KRE1, stronger effect = lower value 1 | S. cerevisiae deletion strains, locus YNR049C, strain mso1, stronger effect = lower value 0.997 | S. cerevisiae deletion strains, locus YNR052C, strain pop2, stronger effect = lower value 1.02 | S. cerevisiae deletion strains, locus YOL006C, strain TOP1, stronger effect = lower value 1 | S. cerevisiae deletion strains, locus YOL012C, strain htz1 1.19 | S. cerevisiae deletion strains, locus YOL147C, strain pex11, stronger effect = lower value 1.02 | S. cerevisiae deletion strains, locus YOR001W, strain rrp6, stronger effect = lower value 0.975 | S. cerevisiae deletion strains, locus YOR061W, strain CKA2, stronger effect = lower value 1 | S. cerevisiae deletion strains, locus YOR069W, strain VPS5, stronger effect = lower value 1 | S. cerevisiae deletion strains, locus YOR070C, strain gyp1, stronger effect = lower value 1.01 | S. cerevisiae deletion strains, locus YOR080W, strain dia2, stronger effect = lower value 0.999 | S. cerevisiae deletion strains, locus YOR083W, strain WHI5, stronger effect = lower value 0.991 | S. cerevisiae deletion strains, locus YOR106W, strain vam3, stronger effect = lower value 1.03 | S. cerevisiae deletion strains, locus YOR136W, strain idh2, stronger effect = lower value 1.03 | S. cerevisiae deletion strains, locus YOR144C, strain elg1, stronger effect = lower value 1.01 | S. cerevisiae deletion strains, locus YOR184W, strain ser1, stronger effect = lower value 1.05 | S. cerevisiae deletion strains, locus YOR231W, strain MKK1, stronger effect = lower value 0.961 | S. cerevisiae deletion strains, locus YOR265W, strain rbl2, stronger effect = lower value 1 | S. cerevisiae deletion strains, locus YOR270C, strain vph1, stronger effect = lower value 1.06 | S. cerevisiae deletion strains, locus YOR290C, strain snf2, stronger effect = lower value 1.03 | S. cerevisiae deletion strains, locus YOR316C, strain cot1, stronger effect = lower value 1.02 | S. cerevisiae deletion strains, locus YPL051W, strain arl3, stronger effect = lower value 0.998 | S. cerevisiae deletion strains, locus YPL055C, strain LGE1, stronger effect = lower value 0.999 | S. cerevisiae deletion strains, locus YPL078C, strain atp4, stronger effect = lower value 1.02 | S. cerevisiae deletion strains, locus YPL106C, strain sse1, stronger effect = lower value 1.08 | S. cerevisiae deletion strains, locus YPL240C, strain hsp82, stronger effect = lower value 0.995 | S. cerevisiae deletion strains, locus YPL241C, strain CIN2, stronger effect = lower value 0.998 | S. cerevisiae deletion strains, locus YPL256C, strain CLN2, stronger effect = lower value 1.03 | S. cerevisiae deletion strains, locus YPR119W, strain clb2, stronger effect = lower value 1.01 | S. cerevisiae deletion strains, locus YPR141C, strain kar3, stronger effect = lower value 1.02 | S. cerevisiae deletion strains, locus YPR163C, strain tif3, stronger effect = lower value 1.03 | S. cerevisiae deletion strains, locus YPR167C, strain met16, stronger effect = lower value 1.02 | S. cerevisiae deletion strains, strain wtn01, stronger effect = lower value 0.984 | S. cerevisiae strains, strain wild type, stronger effect = lower value 0.999
